From PubChem BioAssay
A selection: hits, their analogues and other compounds. The true share with any hit is near 1.9%.
PABP1 MLLE inh – inhibitors of microRNA-mediated deadenylation, human PABP1 MLLE binding; P11940; AID 588489; 0.36% of 360,000 active; inhibition, % at 20 µM; GST-MLLE / FITC-PAM2 fluorescence polarization; in the data active = inhibition above about 35%, passing the limit was not always enough
PABP polyA inh – PABP-poly(A) binding inhibition; 1% of 290,000 active; inhibition, % at 35 µM; AID 2014; P11940; PABP-poly(A) RNA binding, fluorescence polarization;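 also: calls also rest on retests at 20 µM and on dose response follow-up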
GRK2 inh – human GRK2 inhibition via aptamer displacement; P25098; bead flow cytometry, FAM-aptamer displacement from GRK2; inhibition of aptamer binding, % at 10 µM; 0.59% of 330,000 active;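 active = inhibition of aptamer binding above 40%, roughly 3 SD of noise, on plates passing a quality check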;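 also: median bead fluorescence of bound FAM aptamer so fluorescent compounds give negative values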
PERK inh – human PERK inhibition, primary cell-based screen | inhibition, % at 5.6 µM | CHO PERK-DD fusion, SEAP luminescence translation reporter | 0.17% of 220,000 active | AID 1416;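 active = inhibition above the mean inhibition of all tested compounds plus 3 SD, set separately per screening campaign, cut at about 2.9% in these data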;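 also: PERK kinase domain activated by AP20187 dimerizer at 100 nM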
eIF4H FP inh – inhibitors of RNA binding by human eIF4H. Q15056. eIF4H fluorescence polarization binding assay. inhibition, % at 35 µM. 0.94% of 290,000 active. AID 2012;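 also: calls also rest on retests at 20 µM and on dose response follow-up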
Large screens that a line does not name were inactive. Unless noted, no rule for the calls is given here.

CC(=O)Nc1nnc(S(=O)(=O)N2CCN(c3ccc(Cl)cc3[N+](=O)[O-])CC2)s1	none (no result: PERK inh)
C[C@@H]1CN([C@@H](C)CO)C(=O)c2cc(Br)cnc2O[C@H]1CN(C)C(=O)Nc1ccc2c(c1)OCO2	none (no result: PABP polyA inh, GRK2 inh, PERK inh, eIF4H FP inh)
O=C1CC(c2ccco2)CC(O)=C1C=NCCN1CCNCC1 (stereo not drawn)	PABP polyA inh 62.1, eIF4H FP inh 95.3
CC1(OC(=O)C2CCCC2)C(=O)C=C2C=C(c3ccsc3)N(CCN3CCOCC3)C=C2C1=O (stereo not drawn)	PABP polyA inh 41.2 (no result: PABP1 MLLE inh, GRK2 inh, PERK inh)
N#Cc1ccsc1NC(=O)COC(=O)CCCSc1nc2ccccc2s1	PABP polyA inh 122, eIF4H FP inh 102
CN1C2C=C3C(C#N)=C(N)C(C#N)(C#N)[C@@H](c4ccsc4)[C@@H]3C1CC2 (stereo partly drawn)	PABP polyA inh 63, eIF4H FP inh 66 (no result: PABP1 MLLE inh)
CNC(=O)COC(=O)/C=C/c1cn(-c2ccccc2)nc1-c1ccc2c(c1)OCCO2	none
COCCNC(=O)CCC1CCN(Cc2cccc(Oc3ccccc3)c2)CC1	none (no result: PERK inh)
CCc1ccc(NC(=O)c2ccc3c(c2)C(=O)N(Cc2ccco2)C3=O)cc1	PABP polyA inh 4.4, eIF4H FP inh 56.7
CCOc1ccc(NC(=S)NC(=O)/C=C/c2ccc(C)cc2)c([N+](=O)[O-])c1	none
C=CCNc1nc(NCCOc2ccccc2Cl)c2sc(-c3ccccc3)cc2n1	none (no result: PABP polyA inh, GRK2 inh, PERK inh, eIF4H FP inh)
CCCn1nnc(NC(=S)NC(=O)/C=C/c2ccco2)n1	PABP polyA inh 26.2, eIF4H FP inh 79.6
COc1ccc(CN(C(=O)c2cccc(OC)c2)C2CCS(=O)(=O)C2)cc1 (stereo not drawn)	none
CN(Cc1ccccc1)C(=O)c1ccc(NC(=O)C2=CSCCO2)cc1	none (no result: PERK inh)
CN(C)c1ccc(CC(=O)N2CCCCC2c2cc(C(=O)Nc3cccc4c3CCCC4)no2)cc1 (stereo not drawn)	none (no result: PABP polyA inh, GRK2 inh, PERK inh, eIF4H FP inh)
Cc1cccc(/C(N)=N/OC(=O)c2ccc3c(c2)OCO3)c1	PABP polyA inh 72, eIF4H FP inh 2.0
O=C(O)c1cc(-c2ccco2)nc2ccccc12	PABP1 MLLE inh 53, PABP polyA inh 60, eIF4H FP inh 82
Nc1nc(-c2cccc(F)c2)cs1	PABP1 MLLE inh 39.3
CC(C)(C)c1cc2nc3c(c(=O)n2[nH]1)CN(Cc1ccccc1)C3=O	none
CN(c1ccccc1)S(=O)(=O)c1cccc(NC(=O)CSc2ncc(C(F)(F)F)cc2Cl)c1	none
CCOCC(=O)Nc1c(C(=O)N2CCN(c3ncccn3)CC2)oc2ccccc12	none (no result: PERK inh)
CCCCN(CC(=O)NCc1ccc(F)cc1)C(=O)c1ccco1	none
CC(=O)/C(C#N)=C1\NC(=O)C(Cc2ccccc2C)S1 (stereo not drawn)	none
COc1ccc2nc(-n3c(O)c(C4=c5ccccc5=NC4=O)[nH]c3=S)sc2c1	PABP polyA inh 1.0, eIF4H FP inh 62
O=C(COC(=O)c1ccc(S(=O)(=O)N2CCOCC2)cc1)NCc1ccco1	none (no result: PABP polyA inh, GRK2 inh, PERK inh, eIF4H FP inh)
COC(=O)CCCC1=CC2=C(c3ccccc3)C(=O)C(C)(OC(=O)C3CCCC3)C(=O)C2=CN1CCN1CCOCC1 (stereo not drawn)	PABP1 MLLE inh 40.4 (no result: PERK inh)
Cc1csc(NC(=O)CSc2sc3c(O)cc(=O)[nH]c3c2C#N)n1	PABP polyA inh 41, eIF4H FP inh 64 (no result: PERK inh)
Cc1cccc(NC(=O)CCS(=O)(=O)c2ccc3c(c2)NC(=O)CS3)n1	PABP polyA inh 36 (no result: PERK inh)
C/C(=N\NC(=O)c1cc(-c2cccc([N+](=O)[O-])c2)n[nH]1)c1ccccc1O	none
O=C(NC1CC1)c1cc(-c2ccco2)nc2ccccc12	PABP polyA inh 82, eIF4H FP inh 98 (no result: GRK2 inh)
CC(=O)Nc1ccc(OC(=O)c2ccc(Br)c([N+](=O)[O-])c2)cc1	none
NC(=S)c1cnn2c(-c3cccc(C(F)(F)F)c3)ccnc12	PABP1 MLLE inh 38 (no result: PERK inh)
CCOc1ccc(NC(=S)NC(=O)c2c(Cl)c(C)nn2C)c([N+](=O)[O-])c1	PABP1 MLLE inh 40
COc1ccc(-n2c(SCC(N)=O)nnc2-c2cccnc2)cc1	none
Cc1ccc(Nc2[nH]c(=O)c3ccccc3c2C(=O)c2ccccc2)cc1	none (no result: PABP1 MLLE inh, PABP polyA inh, PERK inh, eIF4H FP inh)
CNC(=O)COc1ccc(S(=O)(=O)Nc2ccc(OC)cc2)cc1	PERK inh 3.6
Oc1ccc(N=Cc2ccc(-c3cccs3)s2)cc1	eIF4H FP inh 50.8
CC(CC(c1ccccc1)N1CCc2ccccc2C1)=NO (stereo not drawn)	none (no result: PABP polyA inh, GRK2 inh, PERK inh, eIF4H FP inh)
O=c1[nH]c2cc3c(cc2cc1CN(CCc1ccccc1)Cc1nnnn1C1CCCC1)OCCO3	PABP polyA inh 62, eIF4H FP inh 97 (no result: PABP1 MLLE inh, GRK2 inh)
Cc1ccc(-n2nc3cc(C)c(NC(=S)NC(=O)/C=C/c4ccco4)cc3n2)cc1	PABP polyA inh 0.3, eIF4H FP inh 67.5
CC=CCn1c(SCc2ccccc2)nc2c1c(=O)[nH]c(=O)n2C	PABP1 MLLE inh 42.5 (no result: PABP polyA inh, GRK2 inh, PERK inh, eIF4H FP inh)
O=c1[nH]c2cc3c(cc2cc1CN(Cc1cccnc1)Cc1nnnn1Cc1ccco1)OCCO3	PABP polyA inh 89, eIF4H FP inh 71
CCC1CCCCN1Cc1ccc(CNS(=O)(=O)c2ccc3c(c2)oc(=O)n3C)o1 (stereo not drawn)	PABP polyA inh 68, eIF4H FP inh 55
COCCCNC(=O)c1cccc(C(=O)NCCCOC)c1	none
N#C/C(=C\c1cc(O)c(O)c(O)c1)C(N)=O	PABP polyA inh 30, eIF4H FP inh 54
COc1cccc(-n2c(SCC(N)=O)nc3ccccc3c2=O)c1	eIF4H FP inh 58
C/C=C/Cn1c(SCc2ccc(C)cc2)nc2c1c(=O)[nH]c(=O)n2C	none
Cc1noc(C)c1CSCC(=O)OCC(=O)Nc1sccc1C#N	PABP polyA inh 74, eIF4H FP inh 58
CCOc1cc(C2C3=C(CCCC3=O)NC3=C2C(=O)CCC3)ccc1OCCO	PABP1 MLLE inh 41
COc1ccc(C(=O)CN2CCN(S(=O)(=O)c3cccc([N+](=O)[O-])c3)CC2)cc1	none
O=C(CSc1nc(O)c(Cc2ccccc2)c(=O)[nH]1)Nc1ccccc1	PABP1 MLLE inh 42.6
CC(C)(C)OC(=O)N(CC1CCNCC1)C(=O)c1[nH]c(C(F)(F)F)nc1-c1ccccc1	none (no result: PABP polyA inh, GRK2 inh, PERK inh, eIF4H FP inh)
N#Cc1c(N)n(CCNC(=O)c2ccc(Cl)cc2)c2nc3ccccc3nc12	none
COC(=O)[C@]1(CC(C)C)N[C@H](c2ccc(-c3ccc(Cl)c(Cl)c3)cc2)[C@@H]2C(=O)N(C)C(=O)[C@@H]21	none (no result: PABP polyA inh, PERK inh, eIF4H FP inh)
COc1ccc(Cc2c(C(C)(C)C)nc3c(C)cc(Br)cn23)c(C)c1	PABP1 MLLE inh 47 (no result: PABP polyA inh, GRK2 inh, PERK inh, eIF4H FP inh)
O=C(O)c1ccc2c(c1)CCC2	PABP polyA inh 54.2, eIF4H FP inh 3.3
COc1ccc(OC)c(NC(=O)c2ccc(-n3cccn3)nc2)c1	PABP polyA inh 101, eIF4H FP inh 106
C=C(C)C(=O)Nc1cccc(C2=NOC3(C2)C[C@@H](C(N)=O)N(C(=O)C2(C)CC2)C3)c1 (stereo partly drawn)	PABP polyA inh 69.9, GRK2 inh 91.0, eIF4H FP inh 99.6 (no result: PERK inh)
O=C(Cc1ccccc1F)Nc1cc(S(=O)(=O)N2CCCC2)ccc1Cl	none (no result: PABP polyA inh, PERK inh, eIF4H FP inh)
CN(CC(=O)Nc1ccccc1N1CCOCC1)CC(=O)Nc1ccc(F)c(F)c1F	none
O=C1C=CC(=O)c2c(O)c(N3CCN(CCO)CC3)c(Cl)c(O)c21	PABP1 MLLE inh 91 (no result: PABP polyA inh, GRK2 inh, PERK inh, eIF4H FP inh)
Cc1ccc(NC(=S)C2=C(O)c3ccccc3N(C)S2(=O)=O)cc1	PABP1 MLLE inh 40
O=C1CC(c2ccco2)CC(O)=C1C=Nc1cc(Cl)cc(Cl)c1 (stereo not drawn)	none
O=Cc1ccc(OC(=O)c2cc(Cl)nc3ccccc23)cc1	PABP1 MLLE inh 36
N#CCCN(C(=O)CSc1ccc2c(c1)OCCO2)c1ccccc1	PABP1 MLLE inh 41.4
Cc1ccnc(N2CCC(C(=O)Nc3ccc4c(c3)OCCO4)CC2)n1	none
O=c1[nH]nc(Cc2ccccc2)c2ccccc12	none
O=C1C=C(c2ccccc2)C[C@@H](c2ccc(Cl)cc2)C1	none (no result: PABP polyA inh, PERK inh, eIF4H FP inh)
